Counter-ions that a name gives are not always drawn.
Columns and labels:
Settings in all cases: incubation time: 27 h, anaerobic, 37 °C;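 for the amine columns active = adjusted P below 0.05 in both replicates with a change the same way and a mean fold change under 0.8 or over 1.25; inactive = the rest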
[1] = test system: Clostridium sporogenes DSM 1664; experiment: growth (OD595) fold change vs plate DMSO controls (fold change (ratio)); higher = more growth
Summary of the method: (§1)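 Growth is calculated as fold change against the median of the DMSO control wells on each plate. Readings at 595 nm from anaerobic mGAM cultures (96-well, 27 h, 37 °C) were blank-subtracted, background-corrected with 20 µM compound solutions in water, and converted to OD by a calibration factor of 5. Fold changes above 1.5 were recorded as NA, and results are means of 2 biological replicates.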

Escherichia coli IAI1 [2] = experiment: as above
Summary of the method: as §1

[3] = test system: Klebsiella aerogenes DSM 30053; experiment: as above
Summary of the method: as §1

[4] = test system: Ruminococcus gnavus DSM 108212; experiment: as above
Summary of the method: as §1

[5] = test system: Klebsiella aerogenes DSM 30053; experiment: fold change of Histamine concentration vs plate DMSO controls (fold change (ratio)); higher = more amine produced, active = hit call of the paper (significant change in both replicates, either direction)
Summary of the method: (§2)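 Using LC–triple-quadrupole MS with dynamic MRM, amines were quantified against external calibration curves and corrected for drift within each batch. Samples were whole anaerobic mGAM cultures of four gut strains, grown 27 h at 37 °C from OD 0.1 before 1:1 dilution, extracted with cold acetonitrile/methanol containing 0.1% formic acid and centrifuged. Compounds were present at 20 µM final (sweeteners at 50 µM final). The numbers are fold changes versus plate DMSO controls, each the mean of 2 biological replicates.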

[6] = test system: Clostridium sporogenes DSM 1664; experiment: fold change of Tryptamine concentration vs plate DMSO controls (fold change (ratio)); higher = more amine produced, active = hit call of the paper (significant change in both replicates, either direction)
Summary of the method: as §2

[7] = test system: Ruminococcus gnavus DSM 108212; experiment: as above
Summary of the method: as §2

Escherichia coli IAI1 [8] = experiment: fold change of Putrescine concentration vs plate DMSO controls (fold change (ratio)); higher = more amine produced, active = hit call of the paper (significant change in both replicates, either direction)
Summary of the method: as §2

[9] = test system: Klebsiella aerogenes DSM 30053; experiment: as above
Summary of the method: as §2

Escherichia coli IAI1 [10] = experiment: fold change of Cadaverine concentration vs plate DMSO controls (fold change (ratio)); higher = more amine produced, active = hit call of the paper (significant change in both replicates, either direction)
Summary of the method: as §2

[11] = test system: Klebsiella aerogenes DSM 30053; experiment: as above
Summary of the method: as §2

[12] = test system: Ruminococcus gnavus DSM 108212; experiment: fold change of 2-Phenylethylamine concentration vs plate DMSO controls (fold change (ratio)); higher = more amine produced, active = hit call of the paper (significant change in both replicates, either direction)
Summary of the method: as §2

Row | SMILES | growth [1] | growth (Escherichia coli IAI1 [2]) | growth [3] | growth [4] | fold change of Histamine concentration [5] | fold change of Tryptamine concentration [6] | fold change of Tryptamine concentration [7] | fold change of Putrescine concentration (Escherichia coli IAI1 [8]) | fold change of Putrescine concentration [9] | fold change of Cadaverine concentration (Escherichia coli IAI1 [10]) | fold change of Cadaverine concentration [11] | fold change of 2-Phenylethylamine concentration [12]
1 | CC1(C)S[C@@H]2[C@H](NC(=O)[C@H](N)c3ccccc3)C(=O)N2[C@H]1C(=O)O [Ampicillin trihydrate] (20 µM) | 0 | 0.431 | 0.91 | 0 | 0.914 (inactive) | 0.01 (active) | 0.0662 (active) | 2.31 (active) | 1.03 (inactive) | 2.29 (active) | 1.06 (inactive) | 0.0431 (active)
2 | Cc1c(N(C)C)c(=O)n(-c2ccccc2)n1C [Amidopyrine] (20 µM) | 0.923 | 1.02 | 0.997 | 1.18 | 0.997 (inactive) | 0.979 (inactive) | 1.16 (inactive) | 0.995 (inactive) | 0.986 (inactive) | 0.985 (inactive) | 1.03 (inactive) | 1.19 (inactive)
3 | CNCc1cc(-c2ccccc2F)n(S(=O)(=O)c2cccnc2)c1 [Vonoprazan] (20 µM) | 1.08 | 0.967 | 0.975 | 1.04 | 1.04 (inactive) | 1 (inactive) | 1.02 (inactive) | 0.503 (inactive) | 1 (inactive) | 0.483 (inactive) | 0.982 (inactive) | 0.999 (inactive)
4 | Nc1ccc(S(=O)(=O)Nc2ccc(Cl)nn2)cc1 [Sulfachloropyridazine] (20 µM) | 1.03 | 0.966 | 1.05 | 0.974 | 0.939 (inactive) | 1.01 (inactive) | 1.04 (inactive) | 0.964 (inactive) | 0.976 (inactive) | 0.962 (inactive) | 1.01 (inactive) | 1.14 (inactive)
5 | C#C[C@]1(O)CC[C@H]2[C@@H]3CCC4=CC(=O)CC[C@@H]4[C@H]3CC[C@@]21CC [(D-) Norgestrel] (20 µM) | 1.06 | 0.994 | 1.02 | 0.996 | 1.05 (inactive) | 1.01 (inactive) | 1.01 (inactive) | 0.982 (inactive) | 0.998 (inactive) | 1.03 (inactive) | 0.985 (inactive) | 0.978 (inactive)
6 | COc1cccc(N(C)C(=S)Oc2ccc3c(c2)CCCC3)n1 [Liranaftate] (20 µM) | 1.1 | 0.972 | 0.969 | 0.941 | 1 (inactive) | 0.974 (inactive) | 1.31 (active) | 0.998 (inactive) | 1.06 (inactive) | 1.01 (inactive) | 1.07 (inactive) | 1.69 (active)
7 | COCC(=O)Nc1c(I)c(C(=O)NCC(O)CO)c(I)c(C(=O)N(C)CC(O)CO)c1I (stereo not given) [Iopromide] (20 µM) | 1.27 | 1.02 | 1.06 | 1.02 | 1.01 (inactive) | 1.01 (inactive) | 1.11 (inactive) | 1.09 (inactive) | 0.975 (inactive) | 0.989 (inactive) | 1.02 (inactive) | 1.15 (inactive)
8 | O=C(CCCN1CC=C(n2c(=O)[nH]c3ccccc32)CC1)c1ccc(F)cc1 [Droperidol] (20 µM) | 1.02 | 0.959 | 1.02 | 0.835 | 0.994 (inactive) | 0.988 (inactive) | 0.963 (inactive) | 0.977 (inactive) | 1.02 (inactive) | 1.03 (inactive) | 1 (inactive) | 0.956 (inactive)
9 | CN(C)CCCN1c2ccccc2[S+]([O-])c2ccc(Cl)cc21 (stereo not given) [Chlorpromazine Sulfoxide] (20 µM) | 0.948 | 0.996 | 0.985 | 1.03 | 1.04 (inactive) | 1.06 (inactive) | 1.04 (inactive) | 0.993 (inactive) | 0.996 (inactive) | 1.01 (inactive) | 0.977 (inactive) | 1.1 (inactive)
10 | Cc1ccccc1C(OCCN(C)C)c1ccccc1 (stereo not given) [Orphenadrine hydrochloride] (20 µM) | 0.998 | 1.02 | 0.938 | 1.09 | 0.902 (inactive) | 1.34 (inactive) | 1.07 (inactive) | 1.07 (inactive) | 0.895 (inactive) | 1.04 (inactive) | 1.03 (inactive) | 1.16 (inactive)
11 | CC(=O)c1ccc(S(=O)(=O)NC(=O)NC2CCCCC2)cc1 [Acetohexamide] (20 µM) | 0.85 | 1.02 | 0.972 | 1.33 | 1.05 (inactive) | 1.03 (inactive) | 0.951 (inactive) | 0.999 (inactive) | 1 (inactive) | 1.05 (inactive) | 0.984 (inactive) | 0.942 (inactive)
12 | CN(C)CCN(Cc1cccs1)c1ccccn1 [Methapyrilene hydrochloride] (20 µM) | 1.04 | 1 | 1 | 1.2 | 0.994 (inactive) | 1.02 (inactive) | 1.05 (inactive) | 0.892 (inactive) | 0.993 (inactive) | 1.18 (inactive) | 0.985 (inactive) | 1.08 (inactive)
13 | C[C@H]1O[C@@H](O[C@H]2[C@@H](O)C[C@H](O[C@H]3[C@@H](O)C[C@H](O[C@H]4CC[C@@]5(C)[C@H](CC[C@@H]6[C@@H]5C[C@@H](O)[C@]5(C)[C@@H](C7=CC(=O)OC7)CC[C@]65O)C4)O[C@@H]3C)O[C@@H]2C)C[C@H](O)[C@@H]1O [Digoxin] (20 µM) | 1.14 | 0.971 | 0.995 | 0.945 | 1.05 (inactive) | 1 (inactive) | 1.02 (inactive) | 1.01 (inactive) | 0.999 (inactive) | 0.992 (inactive) | 0.991 (inactive) | 1.03 (inactive)
14 | C[n+]1ccccc1/C=N/O [Pralidoxime chloride] (20 µM) | 1.19 | 0.995 | 1.01 | 1.05 | 1.13 (inactive) | 1.02 (inactive) | 1.01 (inactive) | 0.968 (inactive) | 1.04 (inactive) | 1.02 (inactive) | 0.991 (inactive) | 1.01 (inactive)
15 | CCOC(=O)[C@H](CCc1ccccc1)N[C@@H](C)C(=O)N1[C@H](C(=O)O)C[C@H]2CCCC[C@@H]21 [Trandolapril] (20 µM) | 0.941 | 1.05 | 1.02 | 1.01 | 0.994 (inactive) | 0.989 (inactive) | 1.02 (inactive) | 1.08 (inactive) | 1 (inactive) | 0.978 (inactive) | 0.991 (inactive) | 1.02 (inactive)
16 | CCc1cc(C(N)=S)ccn1 [Ethionamide] (20 µM) | 1.09 | 1.05 | 1.03 | 0.995 | 0.962 (inactive) | 1 (inactive) | 1.02 (inactive) | 1.05 (inactive) | 1 (inactive) | 1 (inactive) | 1.02 (inactive) | 1.01 (inactive)
17 | NCCNCCNCCNCCN [Tetraethylenepentamine pentahydrochloride] (20 µM) | 1 | 1.1 | 1.02 | 0.923 | 1 (inactive) | 1.03 (inactive) | 0.952 (inactive) | 1.07 (inactive) | 0.994 (inactive) | 0.955 (inactive) | 0.994 (inactive) | 0.967 (inactive)
18 | O=C(NCC1CCCCN1)c1cc(OCC(F)(F)F)ccc1OCC(F)(F)F (stereo not given) [Flecainide acetate] (20 µM) | 0.94 | 0.991 | 1.01 | 0.997 | 1 (inactive) | 0.99 (inactive) | 1.03 (inactive) | 0.98 (inactive) | 0.976 (inactive) | 0.987 (inactive) | 0.989 (inactive) | 1.06 (inactive)
19 | C[N+]1(CCCCC[N+]2(C)CCCC2)CCCC1 [Pentolinium bitartrate] (20 µM) | 0.933 | 0.986 | 1.01 | 0.709 | 1.06 (inactive) | 1.08 (inactive) | 0.98 (inactive) | 1.03 (inactive) | 1.01 (inactive) | 0.966 (inactive) | 0.999 (inactive) | 0.943 (inactive)
20 | CC(=O)O[C@]1(C(C)=O)CC[C@H]2[C@@H]3C=C(Cl)C4=CC(=O)[C@@H]5C[C@@H]5[C@]4(C)[C@H]3CC[C@@]21C [Cyproterone acetate] (20 µM) | 1.17 | 0.908 | 0.894 | 0.639 | 0.982 (inactive) | 0.986 (inactive) | 0.938 (inactive) | 1.02 (inactive) | 1 (inactive) | 0.999 (inactive) | 0.996 (inactive) | 0.927 (inactive)
21 | CCN1CCN(Cc2ccc(Nc3ncc(F)c(-c4cc(F)c5nc(C)n(C(C)C)c5c4)n3)nc2)CC1 [Abemaciclib] (20 µM) | 0.975 | 1 | 1.04 | 1.19 | 1.02 (inactive) | 1 (inactive) | 1 (inactive) | 0.983 (inactive) | 1.01 (inactive) | 1.03 (inactive) | 0.993 (inactive) | 1.02 (inactive)
22 | CN1CCCN(C(c2ccccc2)c2ccc(Cl)cc2)CC1 (stereo not given) [Homochlorcyclizine dihydrochloride] (20 µM) | 1.12 | 0.99 | 1 | 0.861 | 0.994 (inactive) | 0.989 (inactive) | 0.918 (inactive) | 1.03 (inactive) | 1.01 (inactive) | 0.885 (inactive) | 1.01 (inactive) | 0.983 (inactive)
23 | O=C(CCCN1CCC(O)(c2ccc(Br)cc2)CC1)c1ccc(F)cc1 [Bromperidol] (20 µM) | 0.952 | 0.965 | 0.953 | 0.813 | 1.02 (inactive) | 1.02 (inactive) | 0.916 (inactive) | 0.99 (inactive) | 1 (inactive) | 0.913 (inactive) | 0.998 (inactive) | 0.949 (inactive)
24 | CCOC1O[C@H]([C@@H](COCc2ccccc2)OCc2ccccc2)[C@H](OCc2ccccc2)[C@H]1O (stereo not given in full) [Tribenoside] (20 µM) | 0.917 | 0.959 | 0.99 | 0.972 | 1.06 (inactive) | 0.969 (inactive) | 0.966 (inactive) | 1 (inactive) | 1.03 (inactive) | 1.01 (inactive) | 0.987 (inactive) | 0.961 (inactive)
25 | COc1ccc2[nH]c([S+]([O-])Cc3ncc(C)c(OC)c3C)nc2n1 (stereo not given) [Tenatoprazole] (20 µM) | 1 | 1.06 | 1.04 | 1.14 | 0.985 (inactive) | 1.03 (inactive) | 1.01 (inactive) | 1.06 (inactive) | 0.996 (inactive) | 0.977 (inactive) | 0.995 (inactive) | 1.01 (inactive)
